# Laboratory results: the supplement of paper PMC11732987, “Enantioselective OTUD7B fragment discovery through chemoproteomics screening and high-throughput optimisation” (Communications Chemistry, 2025)
# Values without a mark were called inactive.
# Assays:
# Assay in all cases: log2 ratio of Biotin-Ahx-Ub-VS probe labelling (fragment/DMSO); higher = less target engagement (more negative = stronger competition), active = hit call of the paper (q ≤ 0.05, log2 ratio ≤ -1)
# Conditions in all cases: compound concentration: 200 uM; treatment time: 3 h
# ALG13 = biological target: T1, ALG13 (UniProt Q9NP73)
# T1 sequence (whole entry): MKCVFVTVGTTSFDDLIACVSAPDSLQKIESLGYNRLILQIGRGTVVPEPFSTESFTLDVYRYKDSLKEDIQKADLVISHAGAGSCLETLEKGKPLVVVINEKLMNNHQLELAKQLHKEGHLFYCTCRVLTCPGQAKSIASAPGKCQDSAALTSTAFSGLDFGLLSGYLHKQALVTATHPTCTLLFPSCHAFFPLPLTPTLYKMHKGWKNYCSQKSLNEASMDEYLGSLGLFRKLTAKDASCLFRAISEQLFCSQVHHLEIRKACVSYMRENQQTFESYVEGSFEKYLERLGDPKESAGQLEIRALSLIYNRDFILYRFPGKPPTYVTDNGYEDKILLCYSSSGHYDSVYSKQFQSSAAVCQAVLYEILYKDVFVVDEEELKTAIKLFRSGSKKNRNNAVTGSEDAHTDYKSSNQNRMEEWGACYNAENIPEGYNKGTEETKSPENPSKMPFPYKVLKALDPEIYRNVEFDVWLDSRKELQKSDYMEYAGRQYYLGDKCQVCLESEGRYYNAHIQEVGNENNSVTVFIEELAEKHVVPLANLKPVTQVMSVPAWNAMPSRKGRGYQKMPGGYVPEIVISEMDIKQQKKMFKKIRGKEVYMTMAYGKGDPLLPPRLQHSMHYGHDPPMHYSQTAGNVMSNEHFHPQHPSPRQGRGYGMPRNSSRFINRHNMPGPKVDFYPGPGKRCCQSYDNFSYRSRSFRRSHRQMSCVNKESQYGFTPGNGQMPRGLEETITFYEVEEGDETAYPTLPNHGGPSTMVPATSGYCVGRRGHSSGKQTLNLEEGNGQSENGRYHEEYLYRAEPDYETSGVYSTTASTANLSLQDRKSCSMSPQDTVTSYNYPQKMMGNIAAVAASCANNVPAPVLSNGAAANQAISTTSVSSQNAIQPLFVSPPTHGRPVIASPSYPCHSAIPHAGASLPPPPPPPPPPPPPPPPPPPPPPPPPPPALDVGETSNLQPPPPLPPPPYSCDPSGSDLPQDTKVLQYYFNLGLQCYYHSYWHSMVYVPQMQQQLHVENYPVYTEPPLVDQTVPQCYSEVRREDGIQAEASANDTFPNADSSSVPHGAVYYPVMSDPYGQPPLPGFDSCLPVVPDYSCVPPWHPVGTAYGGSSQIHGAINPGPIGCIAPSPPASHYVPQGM
# Method in brief: (§1)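 Labelling with Biotin-Ahx-Ub-VS (0.5 µM final, 1 h) followed a 3 h triplicate treatment of HEK293T lysate (495 µg per sample, Tris/CHAPS/IGEPAL buffer with protease inhibitors) with fragment at 200 µM or vehicle. Labelled DUBs were NeutrAvidin-enriched, digested with LysC and trypsin, and run by diaPASEF LC-MS/MS. The values, average log2 fragment/vehicle ratios by unpaired t-test, come from global-median-normalised Spectronaut label-free quantities. Proteins with ≥2 unique peptides were used.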
# ATXN3 = ATXN3 (UniProt P54252)
# ATXN3, sequence (P54252 whole entry): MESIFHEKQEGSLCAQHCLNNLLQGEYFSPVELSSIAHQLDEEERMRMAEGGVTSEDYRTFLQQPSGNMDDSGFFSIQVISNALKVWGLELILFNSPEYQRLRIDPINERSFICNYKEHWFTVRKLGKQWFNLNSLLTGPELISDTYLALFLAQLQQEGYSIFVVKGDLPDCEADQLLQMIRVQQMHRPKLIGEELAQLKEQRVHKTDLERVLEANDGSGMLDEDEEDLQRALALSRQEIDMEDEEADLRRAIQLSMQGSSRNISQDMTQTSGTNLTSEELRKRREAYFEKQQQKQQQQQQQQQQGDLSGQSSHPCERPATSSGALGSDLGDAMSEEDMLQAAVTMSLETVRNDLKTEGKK
# Method in brief: as §1
# BAP1 = biological target: T2, BAP1 (UniProt Q92560)
# T2 sequence (whole entry): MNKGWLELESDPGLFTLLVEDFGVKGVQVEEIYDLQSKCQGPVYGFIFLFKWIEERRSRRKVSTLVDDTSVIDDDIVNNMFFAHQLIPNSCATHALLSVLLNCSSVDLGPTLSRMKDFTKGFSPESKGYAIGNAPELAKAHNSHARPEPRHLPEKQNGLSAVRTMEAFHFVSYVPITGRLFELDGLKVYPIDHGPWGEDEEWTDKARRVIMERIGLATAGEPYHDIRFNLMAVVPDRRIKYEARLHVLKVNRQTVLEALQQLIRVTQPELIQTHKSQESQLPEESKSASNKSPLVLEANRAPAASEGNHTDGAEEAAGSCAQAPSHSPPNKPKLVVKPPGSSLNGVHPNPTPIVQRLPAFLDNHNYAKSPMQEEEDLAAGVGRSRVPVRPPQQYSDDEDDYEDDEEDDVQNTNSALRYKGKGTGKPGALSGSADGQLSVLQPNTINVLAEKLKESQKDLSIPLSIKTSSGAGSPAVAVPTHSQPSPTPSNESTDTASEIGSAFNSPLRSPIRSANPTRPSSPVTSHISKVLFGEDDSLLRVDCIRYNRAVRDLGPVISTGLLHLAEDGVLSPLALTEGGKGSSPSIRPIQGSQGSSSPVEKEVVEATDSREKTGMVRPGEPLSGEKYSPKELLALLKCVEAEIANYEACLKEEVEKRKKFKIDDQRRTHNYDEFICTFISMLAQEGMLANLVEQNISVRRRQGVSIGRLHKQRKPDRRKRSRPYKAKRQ
# Method in brief: as §1
# EIF3F = EIF3F (UniProt O00303)
# EIF3F, sequence (O00303 whole entry): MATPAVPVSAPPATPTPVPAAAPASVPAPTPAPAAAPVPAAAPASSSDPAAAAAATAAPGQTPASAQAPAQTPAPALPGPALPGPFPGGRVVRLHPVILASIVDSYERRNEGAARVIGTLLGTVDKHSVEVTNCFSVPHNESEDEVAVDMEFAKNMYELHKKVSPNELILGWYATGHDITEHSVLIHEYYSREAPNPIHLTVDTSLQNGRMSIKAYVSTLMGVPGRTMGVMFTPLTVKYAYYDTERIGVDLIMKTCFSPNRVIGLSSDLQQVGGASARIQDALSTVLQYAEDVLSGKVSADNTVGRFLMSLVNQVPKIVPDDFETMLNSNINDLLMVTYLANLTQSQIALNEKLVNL
# Method in brief: as §1
# EIF3H = EIF3H (UniProt O15372)
# EIF3H, sequence (O15372 whole entry): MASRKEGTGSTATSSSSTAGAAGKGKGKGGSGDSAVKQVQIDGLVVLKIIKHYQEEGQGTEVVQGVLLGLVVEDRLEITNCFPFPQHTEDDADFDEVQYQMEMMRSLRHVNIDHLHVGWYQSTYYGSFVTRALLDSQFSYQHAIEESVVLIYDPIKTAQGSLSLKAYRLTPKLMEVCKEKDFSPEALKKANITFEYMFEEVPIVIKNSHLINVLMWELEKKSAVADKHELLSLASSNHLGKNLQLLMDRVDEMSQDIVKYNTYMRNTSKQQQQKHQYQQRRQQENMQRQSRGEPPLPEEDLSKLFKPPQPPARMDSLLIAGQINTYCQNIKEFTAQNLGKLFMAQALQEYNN
# Method in brief: as §1
# FAM105A = biological target: T3, FAM105A (UniProt Q9NUU6)
# T3 sequence (whole entry): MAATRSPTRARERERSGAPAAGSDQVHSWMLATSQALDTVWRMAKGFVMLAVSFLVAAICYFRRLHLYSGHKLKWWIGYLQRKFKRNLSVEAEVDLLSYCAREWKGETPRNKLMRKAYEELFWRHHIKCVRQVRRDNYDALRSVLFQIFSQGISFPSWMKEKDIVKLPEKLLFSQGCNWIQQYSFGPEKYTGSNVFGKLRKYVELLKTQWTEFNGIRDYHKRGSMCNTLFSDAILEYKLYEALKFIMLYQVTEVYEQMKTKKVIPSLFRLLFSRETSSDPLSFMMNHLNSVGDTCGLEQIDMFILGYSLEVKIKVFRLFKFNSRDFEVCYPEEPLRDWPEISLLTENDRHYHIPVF
# Method in brief: as §1
# OTUB1 = OTUB1 (UniProt Q96FW1)
# OTUB1, sequence (Q96FW1 whole entry): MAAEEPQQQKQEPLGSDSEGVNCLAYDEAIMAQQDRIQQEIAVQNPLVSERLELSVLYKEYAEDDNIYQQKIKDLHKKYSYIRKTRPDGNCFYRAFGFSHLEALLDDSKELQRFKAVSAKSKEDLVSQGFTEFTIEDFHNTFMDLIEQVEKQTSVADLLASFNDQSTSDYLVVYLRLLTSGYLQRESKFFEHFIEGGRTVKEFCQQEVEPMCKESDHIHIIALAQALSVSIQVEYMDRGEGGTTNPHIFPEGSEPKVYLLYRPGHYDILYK
# Method in brief: as §1
# OTUD4 = biological target: T4, OTUD4 (UniProt Q01804)
# T4 sequence (whole entry): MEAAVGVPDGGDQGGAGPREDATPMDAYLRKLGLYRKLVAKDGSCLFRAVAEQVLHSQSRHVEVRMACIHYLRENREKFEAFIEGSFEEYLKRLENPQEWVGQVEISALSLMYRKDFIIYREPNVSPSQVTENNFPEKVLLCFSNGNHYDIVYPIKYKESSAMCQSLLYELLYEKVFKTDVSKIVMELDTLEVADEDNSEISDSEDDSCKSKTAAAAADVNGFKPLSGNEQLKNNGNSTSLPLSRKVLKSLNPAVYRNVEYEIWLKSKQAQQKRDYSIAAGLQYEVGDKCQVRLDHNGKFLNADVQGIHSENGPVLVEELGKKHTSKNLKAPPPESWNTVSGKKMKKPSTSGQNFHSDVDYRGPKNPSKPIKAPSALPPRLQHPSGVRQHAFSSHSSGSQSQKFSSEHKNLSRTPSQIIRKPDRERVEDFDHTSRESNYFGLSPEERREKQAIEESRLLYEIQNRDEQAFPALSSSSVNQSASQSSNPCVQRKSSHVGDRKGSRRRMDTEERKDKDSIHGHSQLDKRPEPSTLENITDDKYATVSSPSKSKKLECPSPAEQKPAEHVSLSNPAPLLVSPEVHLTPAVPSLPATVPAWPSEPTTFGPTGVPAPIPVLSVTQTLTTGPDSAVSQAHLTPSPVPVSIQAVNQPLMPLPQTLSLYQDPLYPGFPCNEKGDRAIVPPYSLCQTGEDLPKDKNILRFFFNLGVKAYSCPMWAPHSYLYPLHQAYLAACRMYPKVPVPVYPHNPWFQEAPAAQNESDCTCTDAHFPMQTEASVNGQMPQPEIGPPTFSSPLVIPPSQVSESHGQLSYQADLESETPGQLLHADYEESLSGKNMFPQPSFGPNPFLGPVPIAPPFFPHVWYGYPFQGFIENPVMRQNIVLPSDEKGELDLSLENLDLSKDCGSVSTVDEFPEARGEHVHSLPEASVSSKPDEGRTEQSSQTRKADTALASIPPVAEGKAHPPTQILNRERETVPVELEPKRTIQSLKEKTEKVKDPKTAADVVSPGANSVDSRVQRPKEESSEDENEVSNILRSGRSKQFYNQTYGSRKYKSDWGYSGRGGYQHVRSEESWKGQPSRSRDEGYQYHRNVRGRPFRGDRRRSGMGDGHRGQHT
# Method in brief: as §1
# OTUD5 = biological target: T5, OTUD5 (UniProt Q96G74)
# T5 sequence (whole entry): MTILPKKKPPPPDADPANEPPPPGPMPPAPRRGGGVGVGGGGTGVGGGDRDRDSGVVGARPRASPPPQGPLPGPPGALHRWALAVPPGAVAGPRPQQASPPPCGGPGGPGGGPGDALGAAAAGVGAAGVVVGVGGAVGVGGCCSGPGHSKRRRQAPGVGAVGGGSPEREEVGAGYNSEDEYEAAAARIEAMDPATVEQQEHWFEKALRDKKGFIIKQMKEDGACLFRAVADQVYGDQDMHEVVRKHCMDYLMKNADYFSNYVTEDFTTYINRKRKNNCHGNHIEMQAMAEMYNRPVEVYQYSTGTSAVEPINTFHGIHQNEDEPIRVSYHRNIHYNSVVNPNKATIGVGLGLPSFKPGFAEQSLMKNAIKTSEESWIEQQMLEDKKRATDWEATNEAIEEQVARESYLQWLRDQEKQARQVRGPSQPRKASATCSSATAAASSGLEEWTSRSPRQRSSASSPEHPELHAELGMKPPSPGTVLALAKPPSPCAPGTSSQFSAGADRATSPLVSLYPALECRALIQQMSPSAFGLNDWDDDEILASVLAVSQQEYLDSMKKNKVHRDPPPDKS
# Method in brief: as §1
smiles,measurement,setting,value
Cc1ccn2cc(CNC(=O)CCl)nc2c1.Cl,log2 ratio of Biotin-Ahx-Ub-VS probe labelling,ALG13,0.193
same,log2 ratio of Biotin-Ahx-Ub-VS probe labelling,ATXN3,-0.103
same,log2 ratio of Biotin-Ahx-Ub-VS probe labelling,BAP1,-1.14 (active)
same,log2 ratio of Biotin-Ahx-Ub-VS probe labelling,EIF3F,-0.185
same,log2 ratio of Biotin-Ahx-Ub-VS probe labelling,EIF3H,0.253
same,log2 ratio of Biotin-Ahx-Ub-VS probe labelling,FAM105A,0.254
same,log2 ratio of Biotin-Ahx-Ub-VS probe labelling,OTUB1,0.0771
same,log2 ratio of Biotin-Ahx-Ub-VS probe labelling,OTUD4,-0.505
same,log2 ratio of Biotin-Ahx-Ub-VS probe labelling,OTUD5,-0.214
